Drawing on PubChem BioAssay (NCI), this text covers growth for seven molecules.

The panel holds about 83,000 compounds, 20% with a hit somewhere; the sample as a whole holds those more often.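 Interpretation: 100, growth as untreated; towards 0, rising growth inhibition; 0, no net growth; 0 to -100, cell death. Compounds scoring below 10 were considered active.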 Unmarked numbers belong to inactive results. The source made the active and inactive calls.

Among the test systems are HCT-15 colon; HT29 colon; SNB-75 CNS; SNB-19 CNS; U251 CNS; PC-3 prostate; SK-MEL-5 melanoma; UACC-62 melanoma; LOX IMVI melanoma; SK-MEL-28 melanoma; SK-MEL-2 melanoma; EKVX NSCLC; SN12C renal; UO-31 renal; TK-10 renal; ACHN renal; CAKI-1 renal; A498 renal; CCRF-CEM leukemia; MOLT-4 leukemia.
Assay in all cases: NCI-60 one-dose screen, 48 h (100 = growth as untreated, 0 = no growth, -100 = all killed)
What all share (settings): 10 µM unless noted

Take `CN(CCNc1ccc(C(=N)N)cc1)c1ccc(C(=N)N)cc1`: the growth in the experiment with HCT-15 colon is 84.5%; in the experiment on HT29 colon, 101%; in the experiment on SNB-75 CNS, 96.8%; in the experiment on SNB-19 CNS, 104%; with U251 CNS it was 81.2%; with PC-3 prostate it was 82.2%. Further, the growth is 67% in the experiment with SK-MEL-5 melanoma; 72.6% with UACC-62 melanoma; 82.4% in the experiment on LOX IMVI melanoma; 94.8% with SK-MEL-28 melanoma; 90.4% in the experiment with SK-MEL-2 melanoma; 84.1% in the experiment on EKVX NSCLC. Also, the growth in the experiment with SN12C renal was 39.3%; in the experiment with UO-31 renal it was 88.3%; in the experiment on TK-10 renal, 94.1%; in the experiment with ACHN renal, 78.4%; with CAKI-1 renal, 62%; in the experiment on A498 renal, 57.7%. Besides, the growth in the experiment with CCRF-CEM leukemia was 7.18% (active); in the experiment with MOLT-4 leukemia it was 87.6%.

`Cc1[nH]c(C2CC(c3ccc(C(F)(F)F)c(F)c3)=NN2C)c(C)c1C(=O)NCC(F)(F)F` (stereo not given): the growth in the experiment on HCT-15 colon was 92.2%; in the experiment with HT29 colon, 102%; in the experiment with SNB-75 CNS, 96.9%; in the experiment on SNB-19 CNS it was 91.9%; in the experiment on U251 CNS it was 96.8%; in the experiment with PC-3 prostate, 98.1%. Further, the growth with SK-MEL-5 melanoma is 93.6%; with UACC-62 melanoma, 82.3%; in the experiment with LOX IMVI melanoma it was 93.1%; with SK-MEL-28 melanoma, 101%; with SK-MEL-2 melanoma, 107%; in the experiment with EKVX NSCLC it was 87.7%. Further, the growth is 93.1% in the experiment on SN12C renal; 72% in the experiment on UO-31 renal; 116% in the experiment on TK-10 renal; 99.3% in the experiment on ACHN renal; 81.1% with CAKI-1 renal; 30.8% in the experiment with A498 renal. In addition, the growth was 93.6% in the experiment with CCRF-CEM leukemia and 72.9% with MOLT-4 leukemia.

`C=C(CNCCO)[C@@H]1CC[C@]2(CO)CC[C@]3(C)[C@H](CC[C@@H]4[C@@]5(C)CCC(NCCO)C(C)(C)[C@@H]5CC[C@]43C)[C@@H]12` (stereo not given in full): the growth was 71.6% in the experiment with HCT-15 colon; 12.7% with HT29 colon; 66.8% in the experiment with SNB-75 CNS; 83.6% with SNB-19 CNS; 31.4% in the experiment on U251 CNS; 75.2% in the experiment with PC-3 prostate. For the same molecule, the growth in the experiment on SK-MEL-5 melanoma is 65.2%; with UACC-62 melanoma it was 94.6%; in the experiment on LOX IMVI melanoma, 33.3%; in the experiment on SK-MEL-28 melanoma it was 80.7%; with SK-MEL-2 melanoma, 96.1%; with EKVX NSCLC, 82.4%. Also, the growth in the experiment on SN12C renal was 89.1%; in the experiment with UO-31 renal, 65.2%; in the experiment on TK-10 renal, 92.7%; in the experiment with ACHN renal, 95.9%; with CAKI-1 renal it was 72.2%; in the experiment on A498 renal, 75.3%. The values for the growth with CCRF-CEM leukemia and in the experiment on MOLT-4 leukemia were 39.2% and 39.9%, respectively.

With `CCOC(=O)CC1CSC(N/N=C(/C)c2cccc(C(F)(F)F)c2)=N1` (stereo not given), the growth in the experiment with HCT-15 colon was 93.8%; in the experiment with HT29 colon, 94.3%; in the experiment on SNB-75 CNS, 98.3%; in the experiment with SNB-19 CNS, 106%; in the experiment on U251 CNS, 98.4%; in the experiment on PC-3 prostate, 97.8%. The growth in the experiment with SK-MEL-5 melanoma was 105%; in the experiment on UACC-62 melanoma, 97.1%; in the experiment with LOX IMVI melanoma, 104%; in the experiment on SK-MEL-28 melanoma, 107%; in the experiment with SK-MEL-2 melanoma, 123%; in the experiment with EKVX NSCLC it was 89.3%. For the same molecule, the growth was 103% in the experiment with SN12C renal; 80.2% with UO-31 renal; 95.8% with TK-10 renal; 106% with ACHN renal; 91.6% in the experiment with CAKI-1 renal; 97.4% in the experiment on A498 renal. The results for the growth with CCRF-CEM leukemia and in the experiment with MOLT-4 leukemia were 104% and 95.8%, respectively.

Regarding `O=C(O)COc1ccc(F)cc1`, the growth in the experiment on HCT-15 colon was 104%; with HT29 colon it was 93.8%; with SNB-75 CNS, 99.8%; in the experiment with SNB-19 CNS, 99.8%; in the experiment with U251 CNS, 102%; in the experiment on PC-3 prostate, 96.2%. For the same molecule, the growth in the experiment on SK-MEL-5 melanoma is 102%; in the experiment with UACC-62 melanoma, 102%; in the experiment with LOX IMVI melanoma, 99%; in the experiment with SK-MEL-28 melanoma it was 116%; in the experiment with SK-MEL-2 melanoma it was 99.6%; in the experiment on EKVX NSCLC it was 103%. Moreover, the growth was 98.1% with SN12C renal; 91.6% with UO-31 renal; 91.4% in the experiment on TK-10 renal; 111% in the experiment with ACHN renal; 94.7% in the experiment on CAKI-1 renal; 97.4% in the experiment on A498 renal. Also, the growth is 104% in the experiment on CCRF-CEM leukemia and 101% in the experiment with MOLT-4 leukemia.

For `C=C1CC[C@@H]2[C@](C)(COC(C)=O)[C@H](OC(C)=O)CC[C@@]2(C)[C@@H]1CC(Nc1ccc(S(=O)(=O)Nc2nccc(C)n2)cc1)C1=CCOC1=O` (stereo not given in full), the growth in the experiment on HCT-15 colon is -42% (active); in the experiment on HT29 colon, -28.2% (active); with SNB-75 CNS, 9.66% (active); in the experiment on SNB-19 CNS, 53.6%; with U251 CNS, 14.6%; in the experiment on PC-3 prostate, 41.5%. The growth in the experiment on SK-MEL-5 melanoma was 45%; in the experiment on UACC-62 melanoma it was 24.2%; in the experiment on LOX IMVI melanoma, -72.9% (active); with SK-MEL-28 melanoma it was -7.05% (active); with SK-MEL-2 melanoma, 40.1%; with EKVX NSCLC, 79.2%. For the same molecule, the growth in the experiment on SN12C renal is 25.1%; with UO-31 renal it was 33.4%; in the experiment with TK-10 renal, 83%; with ACHN renal, -37.2% (active); with CAKI-1 renal, 61.4%; in the experiment on A498 renal, 96.8%. Moreover, the growth in the experiment with CCRF-CEM leukemia is -19.2% (active); in the experiment with MOLT-4 leukemia, -1.85% (active).

For the molecule `CN1C(=O)N(C)C2C1NN=c1s/c(=C\c3ccc(F)cc3)c(=O)n12` (stereo not given), the growth is 27.3% with HCT-15 colon; 2.74% (active) with HT29 colon; -7.45% (active) with SNB-75 CNS; 34.8% in the experiment on SNB-19 CNS; 26.8% in the experiment on U251 CNS; 34.8% with PC-3 prostate. Also, the growth with SK-MEL-5 melanoma was 31.7%; in the experiment on UACC-62 melanoma, 26.7%; with LOX IMVI melanoma, 36.1%; in the experiment on SK-MEL-28 melanoma, 59.4%; with SK-MEL-2 melanoma, 48.6%; with EKVX NSCLC, 63.8%. The growth with SN12C renal was 36.3%; with UO-31 renal, 39.8%; in the experiment on TK-10 renal, 65.1%; with ACHN renal it was 39.2%; with CAKI-1 renal it was 29.1%; in the experiment on A498 renal, 9.72% (active). Besides, the values for the growth in the experiment with CCRF-CEM leukemia and with MOLT-4 leukemia were 18.1% and 23.2%, respectively.
